JMJD2A Tudor = qHTS Assay for Inhibitors of JMJD2A-Tudor Domain; Potency, µM (doses to about 114 µM), without a hit: at the highest dose activity change, negative = inhibition, actives largely listed as inhibitors; actives 4.4% (n = 390,000); AlphaScreen JMJD2A-Tudor / H3K4me3 peptide binding; Lysine-specific demethylase 4A (Homo sapiens), O75164; further: potency means the concentration at half of the fitted maximal effect; on the % scale 0 is the no-effect control and ±100 the full control effect; nearly all actives have a fitted effect of over 50% in size
G9a block = qHTS Assay for Inhibitors of Histone Lysine Methyltransferase G9a; Potency, µM (doses to about 102 µM), without a hit: at the highest dose activity, negative = inhibition, hits mostly inhibitors; Histone-lysine N-methyltransferase EHMT2 (Homo sapiens), Q96KQ7; AID 504332, 2011; actives 8.8% (n = 350,000); G9a H3K9 monomethylation, AlphaScreen, 2 h; further: potency means the concentration at half of the fitted maximal effect; on the % scale 0 is the no-effect control and ±100 the full control effect; nearly all actives have a fitted effect of over 75% in size
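Readings reflect AlphaScreen signal from monomethyl-H3K9 antibody detection. HMT at 20 nM; substrate b-H3K9 500 nM; cofactor SAM 20 uM; 2 h RT reaction; compounds tested as titrations in qHTS with 15 min preincubation.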
HP1b binding inh = HTS for Inhibitors of HP1-beta Chromodomain Interactions with Methylated Histone Tails; actives 0.56% (n = 390,000); AlphaScreen HP1-beta / biotin-H3K9me3 peptide binding; Potency, µM (highest dose often 114 µM), for inactives: top-dose activity change, negative = inhibition, usual class: inhibitors; Chromobox protein homolog 1 (Homo sapiens), P83916; further: potency means the concentration at half of the fitted maximal effect; nearly all actives have a fitted effect of over 70% in size
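AlphaScreen: HP1-beta (50 nM) preformed 30 min with biotin-H3(1-18)K9me3 peptide (50 nM) in PBS pH 7.4, 0.01% Tween-20. Compound added for 30 min at RT, then streptavidin donor/nickel chelate acceptor beads (10 ug/mL) for 30 min.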
Six1-Eya2 inh = qHTS Assay for Inhibitors of the Six1/Eya2 Interaction | Homeobox protein SIX1 (Homo sapiens) + Protein phosphatase EYA2 (Homo sapiens), … | AlphaScreen GST-Six1/His-Eya2 binding, biochemical; hits give low values | activity change, % (no concentration beside the values) | actives 0.56% (n = 360,000); in the data active means activity change below about -65%; inconclusive means mostly about -30% to -63%; further: on the % scale 0 is the no-effect control and ±100 the full control effect
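AlphaScreen luminescence read after one hour at 37 °C in darkness. Pin-transferred compounds met GST-Six1 and His-Eya2 protein (5X stock 250 nM/500 nM) plus glutathione donor and Ni-chelate acceptor beads (5X, 50 ug/mL).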
BAZ2B inh = qHTS Assay for Inhibitors of BAZ2B. Bromodomain adjacent to zinc finger domain protein 2B (Homo sapiens), Q9UIF8. AlphaScreen BAZ2B-H3K14Ac peptide displacement. actives 4.4% (n = 360,000). Potency, µM (top dose mostly 114 µM), inactives show top-dose activity change, negative = inhibition, most hits filed as inhibitors. AID 504333, 2011; further: potency means the concentration at half of the fitted maximal effect; on the % scale 0 is the no-effect control and ±100 the full control effect; nearly all actives have a fitted effect of over 60% in size
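Complex of BAZ2B and biotin-H3K14Ac (50 nM apiece) forms over 30 min at RT, then faces library compounds up to 110 uM for another 30 min; AlphaScreen beads added, 20 min dark incubation, luminescence read.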
CtBP-E1A blk = qHTS Assay for Inhibitors of the CtBP/E1A Interaction; actives 0.49% (n = 340,000); AID 651724, 2012; CtBP / adenovirus E1A interaction (AlphaScreen); AlphaScreen GST-E1A/His-CtBP binding, 1536-well; hits give low values; activity change, % (test concentration not listed); in the data active means activity change below about -65%; inconclusive means mostly about -30% to -63%; further: on the % scale 0 is the no-effect control and ±100 the full control effect
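Steps: dispense buffer (Tris pH 8.0, NaCl 300 mM, TCEP 1 mM, BSA, Tween 20); add 5X protein mix (GST-E1A, His-CtBP, 125 nM each); pin 23 nL compound; 2 h at 37 °C, dark; add 5X beads (50 ug/mL); 1 h; read.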
Active calls of the source: *; ? = inconclusive; / = not tested or not shown; [ ] = another dose, or the depositor's remark. This is a sample that favours compounds with a hit; in the whole collection about 10% have one here. Unless noted, the call rests on the fitted dose curve; in most records, active means well fitted inhibition curve with a large enough effect; inconclusive means small, poorly fitted or top-dose-only effect; inactive means no such curve, though single readings can be large or run the other way.

SMILES | JMJD2A Tudor | G9a block | HP1b binding inh | Six1-Eya2 inh | BAZ2B inh | CtBP-E1A blk
CCCNC(=O)Cn1sc2nc(C)cc(C)c2c1=O | 3.2µM* | / | ? | 0 | 50µM* | 8
CCCCc1n[nH]c(=S)n1Cc1ccc(C)cc1 | 14µM* | 1.8µM* | -8% | -1 | -23% | -17
CC(CNC(=O)c1cc(-c2ccccc2)n[nH]1)c1ccccc1 (centres undefined) | -11% | -4%[59 µM] | 29% | / | -8% | /
Cc1cc(C)c(C(=O)COC(=O)c2ccc([N+](=O)[O-])o2)cc1C | -22%[11.4 µM] | ? | -19% | -1 | / | /
NCCCC(N)CC(=O)NC1CNC(=O)C(C2CC(O)N=C(N)N2)NC(=O)/C(=C/NC(N)=O)NC(=O)C(CO)NC(=O)C(CO)NC1=O (centres undefined) | / | 28%[59 µM] | / | / | / | /
O=C(Cc1ccc(Br)cc1)NNC(=O)c1cccs1 | -12% | / | 32% | 4 | / | 3
O=C(c1cccc(F)c1)N1CCN(CC2CC3C=CC2C3)CC1 (centres undefined) | 5.6µM* | 10µM* | ? | -17 | 50µM* | 3
CNC(=O)/C(C#N)=C/c1c(N2CCN(c3ccc(OC)cc3)CC2)nc2c(C)cccn2c1=O | 50µM* | 1%[2.33 µM] | ? | ? | 40µM* | -4
CCOC(=O)/C(=C\c1cccc(O)c1)c1nc2sc(C)c(C)c2c(=O)[nH]1 | 56µM* | 3.2µM* | 28µM* | -19 | -28% | 1
COc1ccc(-c2cc(C(=O)N3CCCCCC3)c3ccccc3n2)c(OC)c1 | -28% | 40µM* | 18% | -8 | -34% | -3
O=C(O)C1CCCCC1C(=O)Nc1cccc2ccccc12 (centres undefined) | -14% | 11µM* | 13% | 0 | -5% | 1
COc1ccc(-n2c(SCC(=O)NCc3ccccc3)nc3c([nH]c4ccccc43)c2=O)cc1 | -10% | 2%[59 µM] | 18%[57 µM] | / | -2% | /
CC(=O)/C(=N/Nc1ccccc1)N1CCOCC1 | -16% | -19%[59 µM] | 33% | -1 | 3% | 5
COc1ccccc1Nc1ccncc1[N+](=O)[O-] | -24% | -7% | 5% | -21 | -14% | /
Cc1ccc2oc3c(c(=O)c2c1)C(c1cccs1)N(CCCN(C)C)C3=O (centres undefined) | -22% | 40µM* | 18% | -1 | -23% | 5
CCOC(=O)c1cc(S(=O)(=O)N2CCN(c3ccc(OC)cc3)CC2)[nH]n1 | -33% | ? | 15%[57 µM] | / | -25% | /
O=C(NCCCN1CCCCC1)c1ccc2c(c1)ncn2C1CCCC1 | -8% | 45µM* | 43% | 4 | -19% | 4
COc1ccc(NC(=O)CCC(=O)Nc2nnc(C3CCCCC3)s2)c(OC)c1 | -10% | 71µM* | 27% | -9 | -11% | -3
COc1ccc(OC)c(NC(=O)CSc2ncnc3sc(C)cc23)c1 | ? | / | 6%[57 µM] | ? | / | -73*
O=C(CN1C(=O)NC2(CCCC2)C1=O)Nc1cc(Cl)ccc1N1CCCC1 | -17% | / | 23% | 5 | -11% | -1
COc1ccc(Cl)cc1NC(=O)Cn1nnc(C(=O)NCCc2ccc(OC)c(OC)c2)c1N | -22% | 12% | 13%[57 µM] | -2 | -13% | /
COc1ccc(OC)c(NC(=O)c2nc(S(=O)(=O)Cc3ccc(F)cc3)ncc2Cl)c1 | ? | 7.1µM* | -6% | / | ? | /
O=C(CCn1c(=O)c2sccc2n(CC(=O)Nc2ccccc2)c1=O)NCc1ccccc1Cl | 5% | -7%[59 µM] | 27% | / | -12% | /
COCCn1c(=O)c(-c2ccc(OC)cc2)nc2cnc(N3CCOCC3)nc21 | / | 0%[0.501 µM] | / | / | / | /
Cc1ccc(-n2c(SCC(=O)Nc3cccc(Cl)c3)nc3n[nH]c(C)c3c2=N)cc1 | -12% | 8%[59 µM] | 49% | / | -2% | /
